# Test results: the supplement of paper PMC4466140
# Experiments:
# Assay in all cases: SPOT peptide array binding signal intensity (averaged, normalized) (arbitrary units (background-subtracted, floor 0; scale differs between SH3 domains)); higher = stronger binding of the SH3 domain to the peptide
# [1] = biological target: AgAbp1
# Procedure, shortened: (§1)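 GST-fused SH3 domains from four yeast species were expressed in E. coli BL21(DE3), purified on glutathione Sepharose and incubated at 10 μg/ml overnight at 4°C in TBS-based blocking buffer on cellulose membranes carrying synthetic 15-mer peptides, with cysteines replaced by serines. Bound protein was detected with anti-GST antibody, an HRP anti-mouse secondary and luminol, then imaged and quantified with Genespotter. Binding signal is the normalized, background-subtracted spot intensity averaged over replicates, in arbitrary units that differ between domains.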
# [2] = biological target: AgBbc1
# Procedure, shortened: as §1
# [3] = biological target: AgBem1-D1
# Procedure, shortened: as §1
# [4] = biological target: AgBzz1-D1
# Procedure, shortened: as §1
# [5] = biological target: AgBzz1-D2
# Procedure, shortened: as §1
# [6] = biological target: AgCyk3
# Procedure, shortened: as §1
# [7] = biological target: AgFus1
# Procedure, shortened: as §1
# [8] = biological target: AgHof1
# Procedure, shortened: as §1
# [9] = biological target: AgHse1
# Procedure, shortened: as §1
# [10] = biological target: AgLsb1
# Procedure, shortened: as §1
# [11] = biological target: AgLsb4
# Procedure, shortened: as §1
# [12] = biological target: AgMyo5
# Procedure, shortened: as §1
# [13] = biological target: AgNbp2
# Procedure, shortened: as §1
# [14] = biological target: AgRvs167
# Procedure, shortened: as §1
# [15] = biological target: AgSho1
# Procedure, shortened: as §1
# [16] = biological target: AgSla1-D1-D2
# Procedure, shortened: as §1
# [17] = biological target: AgSla1-D3
# Procedure, shortened: as §1
# [18] = biological target: CaAbp1-D1
# Procedure, shortened: as §1
# [19] = biological target: CaAbp1-D2
# Procedure, shortened: as §1
# [20] = biological target: CaBbc1
# Procedure, shortened: as §1
# [21] = biological target: CaBem1-D1
# Procedure, shortened: as §1
# [22] = biological target: CaBzz1-D1
# Procedure, shortened: as §1
# [23] = biological target: CaBzz1-D2
# Procedure, shortened: as §1
# [24] = biological target: CaCyk3
# Procedure, shortened: as §1
# [25] = biological target: CaFus1
# Procedure, shortened: as §1
# [26] = biological target: CaHof1
# Procedure, shortened: as §1
# [27] = biological target: CaHse1
# Procedure, shortened: as §1
# [28] = biological target: CaLsb1
# Procedure, shortened: as §1
# [29] = biological target: CaLsb4
# Procedure, shortened: as §1
# [30] = biological target: CaMyo5
# Procedure, shortened: as §1
# [31] = biological target: CaNbp2
# Procedure, shortened: as §1
# [32] = biological target: CaRvs167
# Procedure, shortened: as §1
# [33] = biological target: CaRvs167-3
# Procedure, shortened: as §1
# [34] = biological target: CaSho1
# Procedure, shortened: as §1
# [35] = biological target: CaSla1-D1-D2
# Procedure, shortened: as §1
# [36] = biological target: CaSla1-D3
# Procedure, shortened: as §1
# [37] = biological target: ScAbp1
# Procedure, shortened: as §1
# [38] = biological target: ScBbc1
# Procedure, shortened: as §1
# [39] = biological target: ScBem1-D1
# Procedure, shortened: as §1
# [40] = biological target: ScBzz1-D1
# Procedure, shortened: as §1
# [41] = biological target: ScBzz1-D2
# Procedure, shortened: as §1
# [42] = biological target: ScCyk3
# Procedure, shortened: as §1
# [43] = biological target: ScFus1
# Procedure, shortened: as §1
# [44] = biological target: ScHof1
# Procedure, shortened: as §1
# [45] = biological target: ScHse1
# Procedure, shortened: as §1
# [46] = biological target: ScLsb1
# Procedure, shortened: as §1
# [47] = biological target: ScLsb2
# Procedure, shortened: as §1
# [48] = biological target: ScLsb3
# Procedure, shortened: as §1
# [49] = biological target: ScLsb4
# Procedure, shortened: as §1
# [50] = biological target: ScMyo3
# Procedure, shortened: as §1
# [51] = biological target: ScMyo5
# Procedure, shortened: as §1
# [52] = biological target: ScNbp2
# Procedure, shortened: as §1
# [53] = biological target: ScPex13
# Procedure, shortened: as §1
# [54] = biological target: ScRvs167
# Procedure, shortened: as §1
# [55] = biological target: ScSho1
# Procedure, shortened: as §1
# [56] = biological target: ScSla1-D1-D2
# Procedure, shortened: as §1
# [57] = biological target: ScSla1-D3
# Procedure, shortened: as §1
# [58] = biological target: SpAbp1-D1
# Procedure, shortened: as §1
# [59] = biological target: SpBbc1
# Procedure, shortened: as §1
# [60] = biological target: SpBzz1-D1
# Procedure, shortened: as §1
# [61] = biological target: SpBzz1-D2
# Procedure, shortened: as §1
# [62] = biological target: SpCyk3
# Procedure, shortened: as §1
# [63] = biological target: SpHof1
# Procedure, shortened: as §1
# [64] = biological target: SpHof1-2
# Procedure, shortened: as §1
# [65] = biological target: SpHof1-3
# Procedure, shortened: as §1
# [66] = biological target: SpHse1
# Procedure, shortened: as §1
# [67] = biological target: SpLsb1
# Procedure, shortened: as §1
# [68] = biological target: SpLsb4
# Procedure, shortened: as §1
# [69] = biological target: SpMyo1
# Procedure, shortened: as §1
# [70] = biological target: SpNbp2
# Procedure, shortened: as §1
# [71] = biological target: SpPex13
# Procedure, shortened: as §1
# [72] = biological target: SpRvs167
# Procedure, shortened: as §1
# [73] = biological target: SpSla1-D1-D2
# Procedure, shortened: as §1
# [74] = biological target: SpSla1-D3
# Procedure, shortened: as §1
binder,measurement,setting,value
EQEEIAPSLPSRNSI,SPOT peptide array binding signal intensity,[1],6
same,SPOT peptide array binding signal intensity,[2],≤ 0
same,SPOT peptide array binding signal intensity,[3],≤ 0
same,SPOT peptide array binding signal intensity,[4],10.5
same,SPOT peptide array binding signal intensity,[5],1
same,SPOT peptide array binding signal intensity,[6],≤ 0
same,SPOT peptide array binding signal intensity,[7],≤ 0
same,SPOT peptide array binding signal intensity,[8],4.25
same,SPOT peptide array binding signal intensity,[9],≤ 0
same,SPOT peptide array binding signal intensity,[10],17.5
same,SPOT peptide array binding signal intensity,[11],1050
same,SPOT peptide array binding signal intensity,[12],≤ 0
same,SPOT peptide array binding signal intensity,[13],10
same,SPOT peptide array binding signal intensity,[14],3
same,SPOT peptide array binding signal intensity,[15],≤ 0
same,SPOT peptide array binding signal intensity,[16],≤ 0
same,SPOT peptide array binding signal intensity,[17],≤ 0
same,SPOT peptide array binding signal intensity,[18],≤ 0
same,SPOT peptide array binding signal intensity,[19],7.5
same,SPOT peptide array binding signal intensity,[20],5.5
same,SPOT peptide array binding signal intensity,[21],2
same,SPOT peptide array binding signal intensity,[22],≤ 0
same,SPOT peptide array binding signal intensity,[23],≤ 0
same,SPOT peptide array binding signal intensity,[24],1
same,SPOT peptide array binding signal intensity,[25],22
same,SPOT peptide array binding signal intensity,[26],1
same,SPOT peptide array binding signal intensity,[27],4
same,SPOT peptide array binding signal intensity,[28],0.5
same,SPOT peptide array binding signal intensity,[29],5990
same,SPOT peptide array binding signal intensity,[30],≤ 0
same,SPOT peptide array binding signal intensity,[31],≤ 0
same,SPOT peptide array binding signal intensity,[32],43.8
same,SPOT peptide array binding signal intensity,[33],1
same,SPOT peptide array binding signal intensity,[34],≤ 0
same,SPOT peptide array binding signal intensity,[35],≤ 0
same,SPOT peptide array binding signal intensity,[36],≤ 0
same,SPOT peptide array binding signal intensity,[37],14.5
same,SPOT peptide array binding signal intensity,[38],≤ 0
same,SPOT peptide array binding signal intensity,[39],≤ 0
same,SPOT peptide array binding signal intensity,[40],7
same,SPOT peptide array binding signal intensity,[41],1
same,SPOT peptide array binding signal intensity,[42],1
same,SPOT peptide array binding signal intensity,[43],1
same,SPOT peptide array binding signal intensity,[44],1.5
same,SPOT peptide array binding signal intensity,[45],7
same,SPOT peptide array binding signal intensity,[46],127
same,SPOT peptide array binding signal intensity,[47],8
same,SPOT peptide array binding signal intensity,[48],4150
same,SPOT peptide array binding signal intensity,[49],2440
same,SPOT peptide array binding signal intensity,[50],≤ 0
same,SPOT peptide array binding signal intensity,[51],≤ 0
same,SPOT peptide array binding signal intensity,[52],2.5
same,SPOT peptide array binding signal intensity,[53],646
same,SPOT peptide array binding signal intensity,[54],244
same,SPOT peptide array binding signal intensity,[55],≤ 0
same,SPOT peptide array binding signal intensity,[56],1
same,SPOT peptide array binding signal intensity,[57],1
same,SPOT peptide array binding signal intensity,[58],1
same,SPOT peptide array binding signal intensity,[59],2
same,SPOT peptide array binding signal intensity,[60],≤ 0
same,SPOT peptide array binding signal intensity,[61],1
same,SPOT peptide array binding signal intensity,[62],≤ 0
same,SPOT peptide array binding signal intensity,[63],1
same,SPOT peptide array binding signal intensity,[64],≤ 0
same,SPOT peptide array binding signal intensity,[65],0.75
same,SPOT peptide array binding signal intensity,[66],≤ 0
same,SPOT peptide array binding signal intensity,[67],13
same,SPOT peptide array binding signal intensity,[68],4140
same,SPOT peptide array binding signal intensity,[69],≤ 0
same,SPOT peptide array binding signal intensity,[70],5.5
same,SPOT peptide array binding signal intensity,[71],≤ 0
same,SPOT peptide array binding signal intensity,[72],450
same,SPOT peptide array binding signal intensity,[73],2
same,SPOT peptide array binding signal intensity,[74],1
PSPSSSPPPIPKTAN,SPOT peptide array binding signal intensity,[31],15.5
same,SPOT peptide array binding signal intensity,[32],≤ 0
same,SPOT peptide array binding signal intensity,[33],3
same,SPOT peptide array binding signal intensity,[34],5
same,SPOT peptide array binding signal intensity,[35],8.5
same,SPOT peptide array binding signal intensity,[36],≤ 0
same,SPOT peptide array binding signal intensity,[37],9
same,SPOT peptide array binding signal intensity,[38],≤ 0
same,SPOT peptide array binding signal intensity,[39],≤ 0
same,SPOT peptide array binding signal intensity,[40],4
same,SPOT peptide array binding signal intensity,[41],20
same,SPOT peptide array binding signal intensity,[42],≤ 0
same,SPOT peptide array binding signal intensity,[43],≤ 0
same,SPOT peptide array binding signal intensity,[44],≤ 0
same,SPOT peptide array binding signal intensity,[45],50
same,SPOT peptide array binding signal intensity,[46],1
same,SPOT peptide array binding signal intensity,[47],≤ 0
same,SPOT peptide array binding signal intensity,[48],24.5
same,SPOT peptide array binding signal intensity,[49],≤ 0
same,SPOT peptide array binding signal intensity,[50],2350
same,SPOT peptide array binding signal intensity,[51],1200
same,SPOT peptide array binding signal intensity,[52],6.5
same,SPOT peptide array binding signal intensity,[53],≤ 0
same,SPOT peptide array binding signal intensity,[54],2
same,SPOT peptide array binding signal intensity,[55],≤ 0
same,SPOT peptide array binding signal intensity,[56],≤ 0
same,SPOT peptide array binding signal intensity,[57],22.8
same,SPOT peptide array binding signal intensity,[58],8
same,SPOT peptide array binding signal intensity,[59],5
same,SPOT peptide array binding signal intensity,[60],182
same,SPOT peptide array binding signal intensity,[61],0.5
same,SPOT peptide array binding signal intensity,[62],1
same,SPOT peptide array binding signal intensity,[63],≤ 0
same,SPOT peptide array binding signal intensity,[64],≤ 0
same,SPOT peptide array binding signal intensity,[65],0.5
same,SPOT peptide array binding signal intensity,[66],2.5
same,SPOT peptide array binding signal intensity,[67],1.5
same,SPOT peptide array binding signal intensity,[68],≤ 0
same,SPOT peptide array binding signal intensity,[69],1570
same,SPOT peptide array binding signal intensity,[70],3
same,SPOT peptide array binding signal intensity,[71],≤ 0
same,SPOT peptide array binding signal intensity,[72],1.17
same,SPOT peptide array binding signal intensity,[73],2
same,SPOT peptide array binding signal intensity,[74],3
